GalR3 antagonist = human GalR3 antagonism; O60755; HEK293 GalR3-CNG cAMP membrane potential fluorescence; galR3 body fused to GalR1 C-terminus; inhibition, % at 3 µM; 0.44% of 360,000 active; AID 651719;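 active = inhibition above the screen-wide average plus 3 SD, cut at about 13% in these data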;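 also: forskolin and galanin both at EC90 stimulate the cells; cAMP rise reported by CNG channel membrane potential dye signal; 0% = forskolin plus galanin with DMSO and 100% = forskolin alone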
Target sequence (O60755 1-299 limits assumed): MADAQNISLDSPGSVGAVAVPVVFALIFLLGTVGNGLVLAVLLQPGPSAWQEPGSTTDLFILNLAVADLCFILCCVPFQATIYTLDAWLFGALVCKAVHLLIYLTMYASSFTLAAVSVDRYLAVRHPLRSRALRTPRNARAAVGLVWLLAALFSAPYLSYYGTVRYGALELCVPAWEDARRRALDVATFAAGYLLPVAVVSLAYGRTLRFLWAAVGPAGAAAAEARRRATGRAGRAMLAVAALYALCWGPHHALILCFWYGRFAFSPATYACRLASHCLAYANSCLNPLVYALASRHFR
FXN GAA850 act = frataxin GAA850 promoter activation; AID 540364; 0.56% of 360,000 active; HEK293 lucGAA850 FXN promoter luciferase reporter, 24 h; percent of 10 µM SAHA response; activation, % at 6 µM;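 active = activation above the average of all compounds screened plus 3 SD, cutoff fixed separately per campaign, cut at about 7.5% in these data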;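 also: 0% = DMSO wells and 100% = 10 µM SAHA wells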
SMARCA2 activ = increases SMARCA2 function in MMTV reporter cells | 1% of 370,000 active | MG213 cells, MMTV-luciferase reporter, dexamethasone, overnight | activation, % at 9.1 µM; in the data active = activation above about 7.8%;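 also: 0% = vehicle wells and 100% = reference activator wells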
Cardio protect = modulators protecting cardiomyocytes from myocardial damage; protection from H2O2 cell death, % at 20 µM; 0.63% of 360,000 active; AID 588492; H9c2 cardiomyocytes, H2O2 injury protection, ATPLite, 2 h;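 active = compounds giving at least 50% protection of heart cells from peroxide-induced death in the single-dose screen, raw or plate-pattern-corrected value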;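 also: 0% = DMSO wells with peroxide and 100% = DMSO wells without peroxide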
NR2F2 inh = inhibitors of human COUP-TFII (NR2F2). P24468. HEK293T NGFI-A luciferase reporter, luminescence. inhibition, % at 8.6 µM. 0.7% of 370,000 active. AID 686940;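 active = inhibition above a per-plate cutoff, mean inhibition of test wells between control levels plus 3 SD, cut at about 38% in these data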;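 also: cells cotransfected with COUP-TFII expression vector driving the NGFI-A reporter; 0% = median of COUP-TF2 test wells and 100% = reporter-only cells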
Gli-Sufu block = blocks Gli-Sufu signaling in a luciferase reporter | Sufu-KO-LIGHT fibroblasts, Gli luciferase reporter luminescence | inhibition, % at 5 µM | 0.74% of 340,000 active;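 active = inhibition above about 55%, limit read from the data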;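 also: 0% = DMSO-treated cells and 100% = wells with medium but no cells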
Starred values were filed as active, the others as inactive; / = no result given. Only some compounds are listed: those with a hit (about 3.4% of all), similar ones and a draw of the others.

SMILES	GalR3 antagonist	FXN GAA850 act	SMARCA2 activ	Cardio protect	NR2F2 inh	Gli-Sufu block
Cc1ccc2[nH]c(O)c(N=NC(N)=S)c2c1	-1.5	0.0	3.4	-9.1	-10.1	9.2
Cc1sc2nc(NCCO)[nH]c(=O)c2c1C	1.9	0.8	1.3	72.4*	7.6	1.1
Cc1ccc(-c2n[nH]c(=O)c3ccccc23)cc1N	-3.6	2.3	-7.8	67.6*	-0.5	-15.0
Cc1nnsc1C(=O)N/N=C/c1ccc2ccccc2c1O	-1.2	-10.8	-2.7	14.4	3.6	85.8*
Cc1ccc(-c2n[nH]c(=O)c3ccccc23)cc1S(=O)(=O)NCCO	-1.5	1.0	-3.4	75.6*	-4.6	3.0
Cc1ccc(C)c(Nc2ncnc3nc[nH]c23)c1	1.1	1.0	3.6	-12.3	-4.3	-7.4
C/C(Cn1nnc([N+](=O)[O-])n1)=N\NC(=O)c1ccc(O)cc1	-4.8	0.2	-2.3	4.2	-49.7	-13.4
CC(=O)N1CCc2cc(S(=O)(=O)NCCC(=O)N(C)Cc3ccccc3F)ccc21	/	/	-4.4	/	6.8	/
COc1ccc(CNC(=O)c2ccc(Cn3nc(C)c([N+](=O)[O-])c3C)o2)cc1	-0.7	-0.7	-2.0	86.8*	-10.7	4.9
O=C(Nc1nc(-c2ccccn2)cs1)c1ccc(Br)s1	-4.7	-1.5	-0.6	48.3	10.4	82.4*
CCOc1ccc(N2CC(C(=O)Nc3ccc(S(=O)(=O)Nc4nccs4)cc3)CC2=O)cc1 (stereo not drawn)	-2.5	0.9	0.5	3.6	13.2	-1.7
O=C(c1ccncc1)N1CCCC(N2CCN(c3cccc(C(F)(F)F)c3)CC2)C1 (stereo not drawn)	-0.3	-2.0	0.3	2.7	4.5	11.9
CCN(CC)S(=O)(=O)c1cccc(NC(=O)C(=O)c2c(-c3ccccc3)cc3ccccn23)c1	-6.2	-5.2	-3.9	-2.1	25.8	-7.5
C/C(=N\Nc1nc2ccccc2s1)c1ccc(Br)s1	-2.6	0.8	-3.2	-10.2	18.3	19.4
COc1cccc2cc(-c3cc(=O)oc4ccc(OCC(C)=O)cc34)oc12	-1.1	-2.9	1.4	62.8*	8.9	0.8
CCCCNC(=O)c1nc(C2CCN(S(=O)(=O)c3c(F)cccc3F)CC2)oc1-c1ccccc1	-7.2	/	2.5	0.2	6.6	/
CC(C)NC(=O)OC[C@@H]1CSCCS(=O)(=O)N1	-3.0	/	0.7	/	7.5	/
CC(C)(C)C1C/C(=C/c2ccccn2)C(=O)/C(=C/c2ccccn2)C1 (stereo not drawn)	/	-16.9	/	-10.8	/	66.4*
c1ccc(-c2ccc(C3=Nn4c(nnc4-c4ccncc4)SC3)cc2)cc1	/	/	-1.9	/	0.0	/
O=c1[nH]nc(CNc2ccc(O)cc2)c2ccccc12	-1.8	0.2	-3.8	87.3*	29.3	12.3
O=C(COC(=O)CCNS(=O)(=O)c1ccccc1)Nc1ccc(OC(F)F)cc1	-5.1	-2.2	-1.4	-2.5	2.4	/
CCN(CC)S(=O)(=O)c1ccc(N2CCN(S(=O)(=O)c3ccc4c(c3)OCCO4)CC2)nc1	-4.5	1.2	-2.2	-12.2	3.8	-8.6
Nc1ccc(Oc2ccc3nc(-c4ccccc4)c(-c4ccccc4)nc3c2)cc1	-1.0	0.2	-0.2	/	-4.7	-14.9
O=C(N/N=C/c1ccco1)c1cnccn1	-7.6	-1.9	8.0*	7.2	-13.4	-1.5
CCOC(=O)CSc1nc2ccccc2c(=O)[nH]1	5.6	-0.3	0.8	58.0*	-5.5	3.4
SMILES	GalR3 antagonist	FXN GAA850 act	SMARCA2 activ	Cardio protect	NR2F2 inh	Gli-Sufu block
CC(C)(Oc1ccc(Cl)cc1)C(=O)NCc1ccc(S(N)(=O)=O)cc1	-4.5	-0.4	-0.6	-1.8	-1.0	-22.7
COc1ccc([N+](=O)[O-])cc1NC(=O)C(C)OC(=O)Cn1[nH]c(=O)c2ccccc2c1=O (stereo not drawn)	-3.6	-0.2	-1.9	58.0*	-32.7	-4.2
CCC(C)N(C(=O)COC(=O)Cc1n[nH]c(=O)c2ccccc12)C1CCS(=O)(=O)C1 (stereo not drawn)	-4.3	2.5	-0.8	59.5*	7.8	4.8
CCOc1ccc(CNC(=O)CCCn2ccc3cc(S(=O)(=O)N4CCCC4)ccc32)cc1	-8.8	-1.5	-4.2	-1.7	-6.2	19.1
O=C(CNC(=O)c1nc[nH]c1C(=O)NCc1ccccc1)OCc1ccccc1	-2.9	-1.5	-0.9	102.7*	-7.8	2.2
CCCc1sc(N/N=C/c2ccccn2)nc1-c1ccc(F)cc1	/	-1.4	/	9.7	/	59.7*
COc1ccc(NC(=O)/C(Cl)=C(/Cl)S(=O)Cc2ccc(Cl)cc2)cn1 (stereo not drawn)	34.9*	-16.8	-8.2	-20.9	66.3*	46.3

Bioassay records from PubChem.
